System: Human papillomavirus type 1a E7 protein (residues 1-88)
Assay: HPV1a E7 small-molecule binders, primary screen, biochemical, small-molecule microarray, residues 1-88, 635 nm (AID 1129)
Conditions: small-molecule microarray binding, fluorescence 635 nm; higher = more signal

SMILES | composite z-score
O=C(c1ccccc1)N1C(=O)[C@]2(COC(c3ccc(OCCCO)cc3)=N2)Cc2ccccc21 | 1.2
CCCc1cc2c(n1Cc1cc(F)cc(F)c1)C(C)C1CN(C(=O)c3ccccc3)C(C)(C(=O)OC)C21 (stereo not drawn) | 1.24
O=C(c1ccccc1)N1C(=O)[C@@]2(Cc3ccccc31)N=C(c1ccc(OCCCO)cc1)O[C@H]2c1ccccc1 | 1.21
CO[C@H]1O[C@H](CO)[C@@H](OC(=O)Nc2ccccc2)[C@H](OC(=O)Nc2ccccc2)[C@@H]1OC(=O)Nc1ccccc1 | 1.25
COc1ccc(CCNC(=O)[C@@]2(Sc3ccc(C)cc3)CC(=O)N(C3Cc4ccccc4C3)[C@@H]2c2ccc(CO)cc2I)cc1 | 0.255
CCCCCN1CC=CC23O[C@@H]4C=CCCOC(=O)C4[C@H]2C(=O)N(CCCCCO)[C@@H]3C1=O (stereo partly drawn) | 0.0287
COc1cc2c(cc1OC)CN(C(=O)[C@H]1[C@@H]3C(=O)O[C@@H](c4ccccc4)[C@@H](c4ccccc4)N3[C@@H](c3ccc(O)cc3)[C@]13C(=O)Nc1ccc(C#CCCO)cc13)CC2 | 1.21
CN1C=C(C(=O)OCCS(C)(=O)=O)C(C(=O)OCCS(C)(=O)=O)=CC(c2ccc(CO)cc2)=CC1C1CC1 (stereo not drawn) | 0.138
C=C[C@H](CO[Si](CC)(CC)CC)N(Cc1ccc(OC(C)=O)c(OC)c1)S(=O)(=O)c1ccc(Br)cc1 | 1.08
C[N+](C)(C)CCCCCCNC(=O)[C@@H]1C[C@@H]2C(=O)N[C@@H](Cc3ccccc3)C(=O)N2[C@@H]1c1cccc(OCCO)c1 | 0.432
NC(=O)[C@@H]1[C@H]2C(=O)O[C@H](c3ccccc3)[C@H](c3ccccc3)N2[C@H](c2ccc(O)cc2)[C@@]12C(=O)Nc1ccccc12 | -0.507
C=C(CCCC)/C(=C/C[C@@H](OC(C)=O)c1ccc(OCCO)cc1)c1cnc2ccccc2c1 | 0.974

Target: Focal adhesion kinase 1 (Homo sapiens) (UniProt Q05397)
Sequence (Q05397 whole entry, looked up): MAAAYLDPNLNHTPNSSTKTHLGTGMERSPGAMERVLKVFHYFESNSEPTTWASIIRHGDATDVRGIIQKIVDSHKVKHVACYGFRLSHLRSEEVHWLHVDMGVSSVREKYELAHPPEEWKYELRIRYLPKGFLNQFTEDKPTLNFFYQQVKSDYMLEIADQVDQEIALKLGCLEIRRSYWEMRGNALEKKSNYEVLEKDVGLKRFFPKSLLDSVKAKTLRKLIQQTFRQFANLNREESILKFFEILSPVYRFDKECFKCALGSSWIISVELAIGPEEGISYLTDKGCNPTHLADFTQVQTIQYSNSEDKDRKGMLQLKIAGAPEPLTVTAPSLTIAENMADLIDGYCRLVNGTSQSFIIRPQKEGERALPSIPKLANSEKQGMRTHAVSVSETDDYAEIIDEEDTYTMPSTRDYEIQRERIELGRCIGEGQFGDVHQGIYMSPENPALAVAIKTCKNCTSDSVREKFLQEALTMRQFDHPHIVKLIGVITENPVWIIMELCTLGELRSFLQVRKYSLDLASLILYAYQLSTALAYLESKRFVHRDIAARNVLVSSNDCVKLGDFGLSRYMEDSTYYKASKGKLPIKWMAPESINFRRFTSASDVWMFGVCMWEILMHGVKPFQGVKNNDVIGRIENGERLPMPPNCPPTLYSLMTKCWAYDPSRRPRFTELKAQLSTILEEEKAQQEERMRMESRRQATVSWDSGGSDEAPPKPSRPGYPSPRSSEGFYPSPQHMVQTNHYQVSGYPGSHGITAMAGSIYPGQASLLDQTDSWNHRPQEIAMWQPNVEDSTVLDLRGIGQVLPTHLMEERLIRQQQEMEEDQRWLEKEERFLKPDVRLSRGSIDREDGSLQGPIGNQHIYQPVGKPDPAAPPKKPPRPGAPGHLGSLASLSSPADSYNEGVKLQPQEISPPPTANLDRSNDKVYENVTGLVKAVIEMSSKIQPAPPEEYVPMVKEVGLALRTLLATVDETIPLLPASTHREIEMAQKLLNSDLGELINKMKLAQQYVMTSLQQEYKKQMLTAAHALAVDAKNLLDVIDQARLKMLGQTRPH
Assay: PTK2 protein binding on printed compound slides – biochemical, small-molecule microarray, 635/667 nm fluorescence, BSA, DTT, primary screen (AID 1130);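 further: composite of spot emission at 667 nm and signal to noise over triplicate slides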
Conditions: 635 nm fluorescence, higher = more signal

SMILES | composite z-score
CC(C)=CCN[C@H](CO)c1ccccc1 | -0.0383
CCCC#C[Si](O[C@H](CC)c1cn(Cc2cccc(Cl)c2)nn1)(C(C)C)C(C)C | -0.442
C=CCOC(=O)[C@H]1[C@@H]2C(=O)O[C@@H](c3ccccc3)[C@@H](c3ccccc3)N2[C@@H](c2ccc(OCCOC(=O)[C@H]3C[C@H]4C(=O)N[C@@H](CCCCNC(C)=O)C(=O)N4[C@H]3c3cccc(OCCO)c3)cc2)[C@]12C(=O)Nc1ccccc12 | -0.333
C=C(COC)/C(=C/C[C@@H](OC(=O)c1ccncc1)c1ccc(CO)o1)c1cc(C(=O)OC)ccc1OC | 0.987
CC(C)C(=C=CC[C@@H](O)c1ccc(OCCO)cc1)C[C@@H](O)COCc1ccccc1 | 0.0144
CCCCCCc1nc(-c2cc(C)c(OC)c(C)c2)cc2c1[Si](C(C)C)(C(C)C)OC2 | 0.0497
COc1cc2c(cc1O)C(C1CC1)N(Cc1sc3ccccc3c1Cl)CC2 (stereo not drawn) | -0.0249
COCCOC(=O)N1C(=O)[C@@]2(c3cc(C#CCC(C(=O)OC)C(=O)OC)ccc31)[C@H](C(=O)N1CCN(c3ncccn3)CC1)[C@H]1C(=O)O[C@H](c3ccccc3)[C@H](c3ccccc3)N1[C@@H]2c1ccccc1OCCO | 0.467
C[C@H]1NC(=O)[C@@]23C(=O)N[C@@H](Cc4ccccc4)C2[C@H](C)[C@@]2(C)O[C@H]2C3/C=C/C/C=C\CNC(=O)[C@@H]2CCCN2C1=O (stereo partly drawn) | 0.0122
CCOC(=O)C[C@H]1[C@H](OC(=O)c2ccc(C(=O)c3ccccc3)cc2)[C@@H](NC(=O)c2ccc3ccccc3n2)c2cc(OCCCO)ccc2N1C(=O)c1ccccc1 | 0.0305
CCCC[C@@H]1C[C@H]1[C@@H](NC(=O)c1cccs1)c1ccc(-c2ccccc2)cc1 | 0.0412
COC(=O)[C@@]1(Cc2ccc(OC)cc2)[C@H]2c3cc(C(=O)N4CCCC4)n(Cc4ccc(O)c(OC)c4)c3C[C@H]2CN1C(=O)c1ccccc1 | 0.264
[N-]=[N+]=NCc1ccccc1C[C@]1(C(N)=O)COC(c2ccc(OCCCO)cc2)=N1 | -0.0367
C=C(COC)C(=O)CC[C@@H](OC(C)=O)c1ccc(CO)o1 | -0.285
O=C1c2ccccc2[C@](Cc2ccccc2I)(C(=O)NCCN2CCOCC2)[C@H](c2ccc(CO)cc2)N1Cc1ccccc1Cl | 0.0936
COCCCNC(=O)[C@]1(CCC(=O)OC(C)(C)C)N=C(c2ccc(OCCCO)cc2)O[C@@H]1c1ccccc1CN=[N+]=[N-] | 0.383
C=CCNC(=O)[C@@H]1[C@H]2C(=O)O[C@H](c3ccccc3)[C@H](c3ccccc3)N2[C@H](c2ccc(OCCO)cc2)[C@@]12C(=O)Nc1ccc(C#CCC(C(=O)OC)C(=O)OC)cc12 | 0.913
COc1cc2c(cc1OC)CN(C(=O)[C@@H]1[C@H]3C(=O)O[C@H](c4ccccc4)[C@H](c4ccccc4)N3[C@H](c3ccccc3OCCO)[C@@]13C(=O)Nc1ccc(C#CCCO)cc13)CC2 | 0.222

SMILES | composite z-score
C=CCC(OC(C)=O)[C@@H]1[C@@H](N(Cc2cc3ccccc3o2)C(=O)c2cccc3ccccc23)c2cc(OCCCO)ccc2N1C(=O)c1ccc(-c2ccccc2)cc1 (stereo partly drawn) | -0.166
COC(=O)[C@@]1(Cc2ccc(F)cc2)[C@H]2c3cc(C(=O)N4CCCC4)n(CCCNc4ncc(C(F)(F)F)cc4Cl)c3C[C@H]2CN1C(=O)c1ccccc1 | 0.604
CC(C)N1C(=O)c2ccccc2[C@](C)(C(=O)NCCN2CCOCC2)[C@@H]1c1ccc(CO)cc1 | 0.356
CC(C)C(=C=CC[C@@H](O)c1ccc(OCCO)cc1)C[C@@H](O)c1ccccn1 | -0.542
CO[C@H]1O[C@H](CO)[C@@H](OC(=O)Nc2ccc(Oc3ccccc3)cc2)[C@H](OC(=O)Nc2ccc3c(c2)OCO3)[C@H]1OC(=O)Nc1ccc2c(c1)OCO2 | 1.29
C=CCOC(=O)[C@H]1[C@@H]2C(=O)O[C@@H](c3ccccc3)[C@@H](c3ccccc3)N2[C@@H](c2ccc(OCCOC(=O)[C@@H]3C[C@@H]4C(=O)N[C@@H](CC(C)C)C(=O)N4[C@@H]3c3ccc(O)cc3)cc2)[C@]12C(=O)Nc1ccccc12 | 0.289
O=C(c1ccccc1)N1C(=O)[C@]2(COC(c3ccc(OCCCO)cc3)=N2)Cc2ccccc21 | 0.628
CCCc1cc2c(n1Cc1cc(F)cc(F)c1)C(C)C1CN(C(=O)c3ccccc3)C(C)(C(=O)OC)C21 (stereo not drawn) | 2.09
O=C(c1ccccc1)N1C(=O)[C@@]2(Cc3ccccc31)N=C(c1ccc(OCCCO)cc1)O[C@H]2c1ccccc1 | 1.23
CO[C@H]1O[C@H](CO)[C@@H](OC(=O)Nc2ccccc2)[C@H](OC(=O)Nc2ccccc2)[C@@H]1OC(=O)Nc1ccccc1 | 0.806
COc1ccc(CCNC(=O)[C@@]2(Sc3ccc(C)cc3)CC(=O)N(C3Cc4ccccc4C3)[C@@H]2c2ccc(CO)cc2I)cc1 | 0.235
CCCCCN1CC=CC23O[C@@H]4C=CCCOC(=O)C4[C@H]2C(=O)N(CCCCCO)[C@@H]3C1=O (stereo partly drawn) | -0.383
COc1cc2c(cc1OC)CN(C(=O)[C@H]1[C@@H]3C(=O)O[C@@H](c4ccccc4)[C@@H](c4ccccc4)N3[C@@H](c3ccc(O)cc3)[C@]13C(=O)Nc1ccc(C#CCCO)cc13)CC2 | 0.055
CN1C=C(C(=O)OCCS(C)(=O)=O)C(C(=O)OCCS(C)(=O)=O)=CC(c2ccc(CO)cc2)=CC1C1CC1 (stereo not drawn) | 0.0684
C=C[C@H](CO[Si](CC)(CC)CC)N(Cc1ccc(OC(C)=O)c(OC)c1)S(=O)(=O)c1ccc(Br)cc1 | 1.76
C[N+](C)(C)CCCCCCNC(=O)[C@@H]1C[C@@H]2C(=O)N[C@@H](Cc3ccccc3)C(=O)N2[C@@H]1c1cccc(OCCO)c1 | 0.214
NC(=O)[C@@H]1[C@H]2C(=O)O[C@H](c3ccccc3)[C@H](c3ccccc3)N2[C@H](c2ccc(O)cc2)[C@@]12C(=O)Nc1ccccc12 | 0.119
C=C(CCCC)/C(=C/C[C@@H](OC(C)=O)c1ccc(OCCO)cc1)c1cnc2ccccc2c1 | 0.153

— PubChem BioAssay
